# Assay outcomes: PubChem BioAssay, several laboratories
# BJeLR lethal = MLPCN primary cell-based screen for lethality selective to Ras in HRASV12 cells. AID 1554, 2009. BJeLR (HRASV12) viability, CellTiter-Glo ATP luminescence, 48 h. 300,000 compounds, 0.17% hits. inhibition, % (no concentration beside the values); in the data active = inhibition above about 50%
# PrPC TRFRET = inhibitors of human cell surface prion protein PrPC, primary screen, cell-based, TR-FRET | Major prion protein (Homo sapiens), P04156 | TR-FRET read-out | inhibition, % at 13.8 µM | 370,000 compounds, 0.43% hits | AID 720596, 2013; in the data active = inhibition above about 24%
# Y pestis TopoI = Yersinia pestis topoisomerase I inhibitors, primary screen, biochemical, cleavage product accumulation, plate reader, single point; DNA topoisomerase I (Yersinia pestis CO92); Y. pestis Topo-I cleavage product accumulation; activity, % at 10 µM; 360,000 compounds, 0.064% hits; AID 504884, 2011; in the data active = activity above about 50%, passing the limit was not always enough
# PrP 5UTR inh = inhibition of PrP 5' UTR reporter expression; cell-based PrP 5' UTR mRNA reporter, plate reader; 340,000 compounds, 0.35% hits; inhibition, % (no concentration beside the values); in the data active = inhibition above about 52%
# CCHFV vOTU inh = CCHFV vOTU protease inhibitors, primary screen, biochemical, Pep-AMC substrate, fluorescence. AID 651958, 2012. inhibition, % at 11.5 µM. 370,000 compounds, 0.55% hits; in the data active = inhibition above about 30%
# PfHsp40 rescue = rescue of yeast from PfHsp40 toxicity, primary screen, S. cerevisiae, ATP luminescence | S. cerevisiae expressing PfHsp40, growth rescue | growth rescue, % at 12.5 µM | 340,000 compounds, 0.68% hits | AID 504582, 2011; in the data active = growth rescue above about 28%, passing the limit was not always enough;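 note: yeast W303a lacking pdr1 and pdr3 grown in galactose medium; growth measured after three days at 30 °C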
# PrPC confirm = confirmation of inhibitors of cell surface human prion protein, confirmation, cell-based, TR-FRET | shares compounds with PrPC TRFRET | inhibition, % at 13.8 µM | 1,500 compounds, 65% hits | AID 743200, 2013 | cell surface PrPC level; in the data active = inhibition above about 25%
# LD9 cytotox = cytotoxicity in LD9 cells, cytotoxicity control for cell surface PrPc inhibitor project, cell-based, luminescence, high throughput; shares compounds with PrPC TRFRET; luminescence viability; inhibition, % at 13.8 µM; 1,500 compounds, 29% hits; AID 743201, 2013; in the data active = inhibition above about 9.5%
# Numbers stand for hits; n = inactive; u = inconclusive; x = not tested or not shown. Most compounds without a hit are left out; they make up all but 2% or so of the library.
SMILES,BJeLR lethal,PrPC TRFRET,Y pestis TopoI,PrP 5UTR inh,CCHFV vOTU inh,PfHsp40 rescue,PrPC confirm,LD9 cytotox
O=C(CN1CCN(Cc2ccccc2Cl)CC1)N/N=C\c1ccccc1F,x,n,x,x,n,x,x,x
CC(=O)OC1CC2OC3C=C(C)CCC3(C)C1(C)C21CO1 (stereo not given),x,90.5,n,x,n,x,100.9,32.2
O=C(/C=C/c1cccs1)Nc1cccc(NC(=O)/C=C/c2cccs2)n1,n,n,n,n,n,n,x,x
Cc1cc2cc(CNC(=O)c3ccc4c(c3)OCO4)ccc2n1C,n,53.0,n,n,n,n,n,n
Cc1ccccc1C(=O)NN1C(=O)CSC1=S,n,34,n,n,n,n,n,n
CC(=O)c1ccc(C(=O)Nc2nnc(-c3ccc(Cl)cc3)o2)cc1,n,n,n,n,n,n,x,x
O=C(NC(CO)(CO)CO)c1coc(=O)c(Br)c1,n,45.8,n,n,n,n,n,n
CCOc1ccc(/C(O)=C2\C(=O)C(=O)N(c3ccccn3)C2c2ccccc2F)c(C)c1 (stereo not given),x,34,n,x,n,x,67,n
CCN(CC)C(=O)CC[C@H]1CC[C@]2(CCCN(C(=O)c3cccnc3)C2)O1,x,n,x,x,n,x,x,x
CC12C=CC(=O)C=C1CCC1C2C(=O)CC2(C)C(=O)CCC12 (stereo not given),x,n,n,n,n,n,x,x
Cc1cc(Cl)c(S(=O)(=O)N2CCCC2)cc1OCC(=O)NC1CCCCC1,n,25.9,n,n,n,n,n,n
CCc1nc(SCC(=O)N2c3ccccc3Sc3ccccc32)c2ccccc2n1,n,46.1,n,n,n,n,89.2,n
CC(C)Cc1cc(C(=O)Nc2ccc3c(c2)OCO3)no1,n,31.1,n,n,n,n,29.2,n
Fc1ccc(/C=N/Nc2nn[nH]n2)cc1,n,n,n,n,n,n,x,x
Cc1onc(-c2ccccc2Cl)c1C(=O)NCc1ccc2c(c1)cc(C)n2C,n,65.5,n,n,n,n,n,n
Cc1ccc(S(=O)(=O)NCc2ccc3c(c2)cc(C)n3C)cc1,n,37.4,n,n,n,n,n,n
Brc1ccc(-c2nn3c(-c4ccco4)nnc3s2)o1,n,62,n,n,n,n,76,n
CCOc1ccc2[nH]cc(C(=O)NCc3ccc(F)cc3)c(=O)c2c1,n,26.8,n,n,n,n,26.6,n
CCc1nc(SCC(=O)NNC(=O)c2ccc(OC)cc2)c2ccccc2n1,n,108.8,n,n,n,n,116.3,n
Cc1nc(N2CCN(C(=O)c3ccco3)CC2)c2c3c(sc2n1)CCCC3,n,n,n,n,n,u,x,x
C=CCOc1ccc(C2NC(=S)NC(c3ccccc3)=C2C(C)=O)cc1OC (stereo not given),n,51.5,n,n,n,n,45.2,n
Cc1cc(NS(=O)(=O)c2ccc(NC(=O)CSc3nnc(-c4cccnc4)n3-c3ccccc3)cc2)nc(C)n1,x,n,x,x,n,x,x,x
CCCCN1CCN(C(=O)c2ccc(CNC(=O)c3cccc(Br)c3)cc2)CC1,x,n,x,x,n,x,x,x
Cc1cccc(C)c1NS(=O)(=O)c1ccc(-c2cnc(C3CC3)o2)cc1,59.7,24.5,n,n,n,282.8,n,29.2
CC1=C(C(=O)c2ccccc2)C(c2ccc(OC(F)F)cc2)NC(=S)N1 (stereo not given),n,49.8,n,n,n,n,46.7,n
